# Measurements published in PubChem BioAssay (NCI).
# About 83,000 compounds went through this panel and 20% of them were active in at least one assay; those are over-represented in the sample as a whole.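 Percent growth is the endpoint: 0 to 100 indicates growth inhibition (40 means 60% inhibition), 0 means no net growth, and negative values indicate cell death.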 Values without a mark were called inactive. Activity calls are given as the source filed them. The calls were made as follows: active = growth percent below 10; inactive = the rest.
# Tested on: PC-3 prostate
# Experiment: NCI-60 one-dose screen, 48 h (100 = growth as untreated, 0 = no growth, -100 = all killed)
# Details: 10 µM
row,SMILES,growth
1,Cc1c(-c2ccccc2)[nH]c2ccccc12,87.8%
2,COc1ccc(C(C#N)=C2C=CC(=NO)C=C2)cc1,50.4%
3,COc1ccc(N)c2c1C(=O)c1ccccc1C2=O,89.6%
4,CC[C@@]1(OC(=O)CN(C)C)C(=O)OCc2c1cc1n(c2=O)Cc2cc3c(N)cccc3nc2-1,18%
5,N#CC(=C1C=CC(=NO)C=C1)c1ccccc1,3.44% (active)
6,COc1cc(N)ccc1Nc1c2ccccc2nc2ccccc12,59%
7,O=C1C=CC(=O)N1c1ccc(N2C(=O)C=CC2=O)cc1,112%
8,Cc1cc(Cl)ccc1NC(=O)/C(Cl)=C1/Sc2ccccc2NC1=O,78%
9,O=C(CNS(=O)(=O)Cc1ccccc1)NNc1ccccc1,63.2%
10,Cc1cc(C)c(N2C(=O)CC(Sc3ccccc3N)C2=O)c(C)c1 (stereo not given),68.4%
11,O=C1c2ccccc2CCC1(Br)Br,54.5%
12,O=C(NC(=S)Nc1ccccn1)c1ccccc1,77.9%
13,ClCCn1c(CCl)nc2ccc(Cl)cc21,-63.9% (active)
14,N#C/C(=C/N1C(=O)/C(=C/c2ccc([N+](=O)[O-])cc2)SC1=S)c1nc2ccccc2s1,79.7%
15,CN(C)CCNc1cccc2sc3ccc(O)cc3c(=O)c12,38.7%
16,NCc1c(O)ccc2ccccc12,84.9%
17,CN(CC(=O)O)c1ccc(/C=C/c2ccnc3ccccc23)cc1,71.2%

# Tested on: SK-MEL-5 melanoma
# Experiment: as above
# Details: 10 µM
row,SMILES,growth
1,COc1ccc(C(C#N)=C2C=CC(=NO)C=C2)cc1,80.3%
2,N#CC(=C1C=CC(=NO)C=C1)c1ccccc1,2.56% (active)
3,Cc1cc(N=C2C=CC(=[N+](C)C)C=C2)c(N)cc1N,90%
4,COc1cc(N)ccc1Nc1c2ccccc2nc2ccccc12,85%
5,O=C1C=CC(=O)N1c1ccc(N2C(=O)C=CC2=O)cc1,103%
6,Cc1cc(Cl)ccc1NC(=O)/C(Cl)=C1/Sc2ccccc2NC1=O,90%
7,O=C(CNS(=O)(=O)Cc1ccccc1)NNc1ccccc1,47.5%
8,O=C(NC(=S)Nc1ccccn1)c1ccccc1,93.3%
9,ClCCn1c(CCl)nc2ccc(Cl)cc21,-94.9% (active)
10,N#C/C(=C/N1C(=O)/C(=C/c2ccc([N+](=O)[O-])cc2)SC1=S)c1nc2ccccc2s1,63.5%
11,CN(C)CCNc1cccc2sc3ccc(O)cc3c(=O)c12,44%
12,NCc1c(O)ccc2ccccc12,86.3%
13,CN(CC(=O)O)c1ccc(/C=C/c2ccnc3ccccc23)cc1,93%
